Test results reported in PubChem BioAssay AID932 (The Scripps Research Institute Molecular Screening Center, 2007).
Out of some 200,000 compounds screened, about 5,100 (2.5%) were called active. Only a selection was taken, and actives are over-represented in it overall. Values without a mark were called inactive.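 Rule for the calls: active = activation above the screen-wide mean activation plus 3 SD (cut at about 130% in these data); inactive = the rest.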

assay: STAT1 signaling activators, primary screen, cell-based, HTS, luciferase reporter (AID 932); details: NIH 3T3 STAT1-luciferase reporter, IFN-gamma, luminescence; at 5.5 µM; hits give high values; 100% = IFN-gamma alone, no compound;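 note: raw ratio to IFN-gamma control signal so 100% means no change and 0% no light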

| Compound | activation (% of control) |
| --- | --- |
| COc1ccc(CCn2ccc(O)c(Cc3ccc(Cl)cc3Cl)c2=O)cc1OC | 92.6% |
| CCCc1nnc(NC(=O)c2cccs2)s1 | 115% |
| COc1ccc(C(=O)NC2CCN(C(=S)NCCc3ccccc3)CC2)cc1 | 91.9% |
| O=C(CSc1nc2ccccc2[nH]1)c1cccs1 | 136% (active) |
| S=C(Nc1ccc(Br)cc1Cl)NC1CCN(Cc2ccccc2)CC1 | 100% |
| COc1ccccc1-c1nc(SC)n[nH]1 | 103% |
| CCN1CCc2nc(NC(=O)c3cc(F)c(F)cc3Cl)sc2C1 | 111% |
| O=C(Nc1ccccc1)c1cc2ccccc2[nH]1 | 137% (active) |
| C/C(CCC(=O)OC[C@H]1O[C@H](C#Cc2ccccc2)C=C[C@@H]1Oc1ccc(C)cc1)=N\OC[C@@H](O)[C@H]1O[C@@H]2OC(C)(C)O[C@@H]2[C@H]1O | 106% |
| O=C(Nc1cccc(CCc2ccccn2)c1)c1ccc(Cl)cc1 | 96.1% |
| Cn1c(=O)c2c(ncn2CCc2ccccc2)n(C)c1=O | 101% |
| COc1ccc(N2CCN(C(=O)COc3ccc4c(C)cc(=O)oc4c3)CC2)cc1 | 93.8% |
| O=C(CSCc1cccs1)N1CCCC1 | 129% (active) |
| Cc1nc2ccc(NC(=O)C(F)(F)F)cc2o1 | 95.8% |
| Clc1cccc(CN2COc3c(cc(Cl)c4cccnc34)C2)c1 | 94.3% |
| Cc1cc(C(=O)NCCCc2ccccc2)no1 | 110% |
| Cc1nn2c3cc(N4CCOCC4)ccc3nc2c2ccccc12 | 134% (active) |
| CCN1CCN(C(C(=O)NC2CCCC2)c2cc3c(cc2[N+](=O)[O-])OCO3)CC1 (stereo unspecified) | 107% |
| O=C(Nc1nc(-c2ccc(-c3ccccc3)cc2)cs1)c1cnccn1 | 113% |
| CC(C)c1ccc(C(=O)NCCCc2ccccc2)cc1 | 131% (active) |
| CC(OC(=O)c1ccc2ccccc2n1)C(=O)c1ccccc1 (stereo unspecified) | 138% (active) |
| COc1ccc(-c2csc(-c3cccs3)n2)cc1OC | 182% (active) |

| Compound | activation (% of control) |
| --- | --- |
| CCOc1cccc(-n2nnnc2-c2ccc(OC)cc2)c1 | 93.4% |
| O=C(Nc1ccc(-c2nnc(-c3ccccc3)o2)cc1)C1CCCO1 (stereo unspecified) | 168% (active) |
| [O-][n+]1onc2c1CCc1[nH]c(-c3ccccc3)nc1-2 | 101% |
| CCCCCC(=O)Nc1ccc(S(=O)(=O)Nc2ccc(Cl)nn2)cc1 | 102% |
| CCOc1ccc2nc(Nc3nc4ccc(NC(C)=O)cc4s3)sc2c1 | 106% |
| CSc1ccc(/C=N/NC(=O)c2cccc(Cl)c2)cc1 | 150% (active) |
| COc1cc(SC)ccc1C(=O)Nc1nc(C)cs1 | 12.9% |
| COc1ccc(C2CC(c3cccs3)=Nc3ccccc3S2)cc1OC (stereo unspecified) | 106% |
| CC(C)C(=O)OCC(=O)Nc1ccc2c(c1)CCC2 | 101% |
| CCOc1ccc(/C=N/Nc2nncc(-c3ccccc3)n2)cc1OC | 107% |
| Cc1cc(C(=O)CC#N)c(C)n1-c1c(C)n(C)n(-c2ccccc2)c1=O | 102% |
| c1ccc(Nc2nc(-c3ccncc3)cs2)nc1 | 193% (active) |
| C/[N+]([O-])=C\c1ccc([N+](=O)[O-])o1 | 99.5% |
| Cc1ccc([N+](=O)[O-])c(OCCCNCC(C)O)c1 (stereo unspecified) | 101% |
| CN(C)S(=O)(=O)N1CCN(c2ccc([N+](=O)[O-])cc2)CC1 | 110% |
| COc1ccc(C(=O)Nc2ccc(S(=O)(=O)NC(C)C)cc2)cc1 | 93.8% |
| CN(C)C(=O)CSc1n[nH]c(-c2ccco2)n1 | 101% |
| CC(C)CCN1CCN(Cc2ccc(C(F)(F)F)cc2)CC1CCO (stereo unspecified) | 100% |
| O=C(O)c1ccc(NS(=O)(=O)c2ccc3c(c2)C(=O)c2cc(S(=O)(=O)Nc4ccc(C(=O)O)cc4)ccc2-3)cc1 | 95.5% |
| COc1cc(NC(=O)c2cccs2)ccc1NC(=O)c1ccccc1Cl | 109% |
| Nc1ccc(-c2sc(N)nc2-c2ccccc2)cc1 | 94.5% |
| C/C(=N/NC(=O)c1ccc(Br)o1)c1ccc(C)o1 | 112% |

| Compound | activation (% of control) |
| --- | --- |
| CCOC(=O)c1ccccc1N1C(=O)C2Sc3[nH]c(=O)sc3C(/C=C/c3ccccc3)C2C1=O (stereo unspecified) | 114% |
| C=CCn1c(SCC(N)=O)nnc1-c1cc2c(s1)CCC(CC)C2 (stereo unspecified) | 121% |
| O=C(NCCN1C(=O)S/C(=C\c2cccnc2)C1=O)c1cccc(OC(F)F)c1 | 101% |
| O=C(OCc1ccccc1F)c1ccc2c(c1)OCCO2 | 139% (active) |
| C/C(CC(=O)Nc1ccc(C)cc1C)=N\NC(=O)C(C)C | 102% |
| COc1ccc(C2CC(c3cccs3)Nc3nnnn32)cc1 (stereo unspecified) | 87.6% |
| CC(=O)COc1ccc2c(-c3ccccc3)cc(=O)oc2c1 | 109% |
| COc1ccc(-c2csc(NC(=O)COC(=O)c3ccc(Br)o3)n2)cc1 | 129% (active) |
| NC(=O)c1ccccc1N=Cc1ccc2ccccc2c1 | 124% |
| Cc1[nH]n(-c2ccc(Cl)cc2)c(=O)c1/C=N/n1c(C)nc2ccccc2c1=O | 99.3% |
| Cc1nc2ccc(C(=O)O)cc2[nH]1 | 96.9% |
| O=C(/C=C/c1ccco1)Nc1ccc(Oc2ccccc2)cc1 | 134% (active) |
| CC(C)(C)c1csc(NC2=NS(=O)(=O)c3ccccc32)n1 | 130% (active) |
| CC1COc2ccccc2N1C(=O)c1cccnc1Cl (stereo unspecified) | 98.3% |
| COc1ccc(C(=O)Nc2ccc(S(=O)(=O)Nc3onc(C)c3C)cc2)cc1OC | 104% |
| CCSC1=NCCN1C(=O)c1ccc(S(=O)(=O)N(CC)CC)cc1 | 95.6% |
| Cc1ccc(N=Cc2c(O)n(-c3nccs3)c(=O)c3ccccc23)c(C)c1 | 105% |
| COc1ccccc1Oc1nc(-c2cccnc2)nc2ccccc12 | 102% |
| CC(O)CNCCOc1cccc(Oc2ccccc2)c1 (stereo unspecified) | 102% |
| COC(=O)C1=C(C(=O)OC)C(c2cc([N+](=O)[O-])ccc2O)c2sc(=O)[nH]c2S1 (stereo unspecified) | 98.4% |
| O=C(Cc1cccs1)Nc1nnc(C2CC2)s1 | 90.1% |
| O=S(=O)(NCCc1ccc(F)cc1)c1cccc2cccnc12 | 102% |

| Compound | activation (% of control) |
| --- | --- |
| O=C(Nc1ccc(Br)cn1)c1ccc([N+](=O)[O-])cc1Cl | 142% (active) |
| CC(C)(C)NC(=O)CN1CCC(NC(=O)C23CC4CC(CC(C4)C2)C3)CC1 | 96.5% |
| N#Cc1c(NC(=O)C2CC(Cl)=CCC2C(=O)O)sc2c1CCCCC2 (stereo unspecified) | 103% |
| CCOC(=O)C1CCCN(C(=O)COc2ccc(N(C)S(=O)(=O)c3ccc(C)cc3)cc2)C1 (stereo unspecified) | 102% |
| c1ccc(CSc2nnc(-c3ccco3)n2Cc2ccccc2)cc1 | 144% (active) |
| O=C(CCCc1ccccc1)NCc1ccccc1 | 108% |
| Cc1nc(N)c(Br)c(C)c1Br | 96.7% |
| CCC(NC(=O)c1ccccc1NC(=O)c1ccccc1)C(=O)NNC(=O)CSc1nc2ccccc2o1 (stereo unspecified) | 94% |
| O=C(Nc1ccc(Cl)cn1)c1cnn2cccnc12 | 153% (active) |
| Cc1cccc(NC(=S)NC(=O)c2ccc(Br)o2)c1 | 125% |
| CC(=O)Nc1ccc(NC(=S)NC(=O)/C=C/c2ccccc2)cc1 | 87.3% |
| C/C(=C\C(=O)c1ccc(Br)cc1)N1CCCCC1 | 105% |
| Cc1cccc(/C(N)=N/OC(=O)c2ccccc2Cl)c1 | 138% (active) |
| COc1ccc(CN2CCCC(CNC(=O)c3ccc(F)cc3)C2)cc1OC (stereo unspecified) | 97.8% |
| CCCC/C(C)=N/NC(=O)NC1CCCCC1 | 102% |
| N#C/C(=C1\CCCN1)c1nc(-c2ccccc2)cs1 | 105% |
| Cc1ccc(NC(=O)CC2C(=O)N(Cc3ccccc3)C(=S)N2NC(=O)c2cccc(F)c2)c(C)c1 (stereo unspecified) | 103% |
| COc1ccc(CCNC(=O)/C(C#N)=C2\N=C(NC(=O)c3cccs3)c3ccccc32)cc1 | 95.7% |
| O=C(COC(=O)CC1CC2CCC1C2)NC(=O)NC1CCCC1 (stereo unspecified) | 101% |
| O=C(Nc1ccc2c(c1)OCCO2)c1ccc(Cl)c(S(=O)(=O)N2CCCCC2)c1 | 96.8% |
| O=C(CSCc1ccccc1)N1CCc2ccccc21 | 138% (active) |
| CCC(C)(C)C1CCC(=NNC(=O)c2ccc(Br)o2)CC1 (stereo unspecified) | 129% (active) |

| Compound | activation (% of control) |
| --- | --- |
| Brc1cccc(-c2nnc3n2CCC3)c1 | 101% |
| COc1cccc2sc(Nc3nc(C)c(C(C)=O)s3)nc12 | 112% |
| O=C(C1CCN(C2CCN(Cc3ccc4cc(F)ccc4n3)CC2)CC1)N1CCCC1 | 98.4% |
| CC1(C)CC(N(Cc2ccccc2)C(=O)Cc2ccccc2)CCO1 (stereo unspecified) | 89.7% |
| O=C(Nc1cccc(C(F)(F)F)c1)c1cnccn1 | 110% |
| Cc1nc2ccccc2cc1C(=O)N/N=C/c1ccc([N+](=O)[O-])cc1 | 93.6% |
| O=C(NC1CCCC1)C(NS(=O)(=O)c1ccc(Br)s1)c1ccccc1 (stereo unspecified) | 94.7% |
| CC(C)CNC(=S)NC(=O)c1ccc(Cl)cc1 | 136% (active) |
| Cc1cc(/C=N/NC(=O)c2cccnc2)c(C)n1CC(C)C | 139% (active) |
| CC(=O)c1cccc(NC(=O)[C@@H](NC(N)=O)C(C)C)c1 | 98.5% |
| COC(=O)C1=C(N)Oc2c(oc(CO)cc2=O)C1c1c(F)cccc1Cl (stereo unspecified) | 95.5% |
| CN(C)S(=O)(=O)Oc1ccccc1C(=O)Nc1ccccc1Cl | 91.9% |
| COc1ccc(/C=C/C(=O)N2CCCC2)cc1OC | 84.7% |
| COc1ccc(NC(=O)c2ccc(C#CC(C)(C)O)cc2)cc1 | 106% |
| NS(=O)(=O)c1ccc(NC(=S)Nc2ccc(Br)c(Cl)c2)cc1 | 94.5% |
| Cn1c(=O)c2c(nc(N3CCCCCC3)n2CC(=O)c2ccc(Br)cc2)n(C)c1=O | 94.8% |
| Cc1ccsc1/C=C1\SC(N2CCOCC2)=NC1=O | 127% |
| CC(C)(C)C(=O)c1cnc(Nc2ccccc2)s1 | 156% (active) |
